# Test results: the supplement of paper PMC6555819
# Columns and labels:
# Experiment in all cases: PBM binding z-score (relative to random genomic background probes); higher = stronger binding; sequences stand for … in GC…GCGATTGACAGCGTAGAATGAAGG
# [1] = test system: FXR:RXRa (NR concentration 270 nM, RXRa partner concentration 90 nM)
# How it was run: (§1)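 For binding z-scores, the reference was random background probes on custom Agilent 4×180K protein-binding microarrays. These arrays were incubated 1 h with ligand-free nuclear receptor dimers in PBS pH 7.4, 2% milk, 0.02% Triton X-100, 1 mM DTT, 0.2 mg/mL BSA and 0.4 mg/ml salmon testes DNA. Fluorescence was scanned after antibody detection of each partner (one per run) and regression-normalized.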
# [2] = test system: LXRa:RXRa (NR concentration 270 nM, RXRa partner concentration 90 nM)
# How it was run: as §1
# [3] = test system: LXRa homodimer (NR concentration 270 nM)
# How it was run: as §1
# [4] = test system: LXRb:RXRa (NR concentration 270 nM, RXRa partner concentration 90 nM)
# How it was run: as §1
# [5] = test system: LXRb homodimer (NR concentration 270 nM)
# How it was run: as §1
# [6] = test system: PPARa:RXRa (NR concentration 270 nM, RXRa partner concentration 90 nM)
# How it was run: as §1
# [7] = test system: PPARg:RXRa (NR concentration 180 nM, RXRa partner concentration 90 nM)
# How it was run: as §1
# [8] = test system: PPARg:RXRa 270nM:90nM, anti-RXR (NR concentration 270 nM, RXRa partner concentration 90 nM)
# How it was run: as §1
# [9] = test system: PPARg:RXRa 30nM:10nM, anti-RXR (NR concentration 30 nM, RXRa partner concentration 10 nM)
# How it was run: as §1
# [10] = test system: PPARg:RXRa 90nM:30nM, anti-RXR (NR concentration 90 nM, RXRa partner concentration 30 nM)
# How it was run: as §1
# [11] = test system: PPARg:RXRa DBDmut IVT, anti-RXR (DBD mutation: RXRa K156A/R161A, NR concentration 270 nM, RXRa partner concentration 90 nM)
# How it was run: as §1
# [12] = test system: PPARg:RXRa IVT, anti-PPARg (NR concentration 270 nM, RXRa partner concentration 90 nM)
# How it was run: as §1
# [13] = test system: PPARg DBDmut:RXRa IVT, anti-PPARg (DBD mutation: PPARg1 K132A/R137A, NR concentration 270 nM, RXRa partner concentration 90 nM)
# How it was run: as §1
# [14] = test system: PPARg DBDmut IVT, anti-PPARg (DBD mutation: PPARg1 K132A/R137A, NR concentration 270 nM)
# How it was run: as §1
# [15] = test system: PPARg homodimer (NR concentration 180 nM)
# How it was run: as §1
# [16] = test system: PXR:RXRa (NR concentration 270 nM, RXRa partner concentration 90 nM)
# How it was run: as §1
# [17] = test system: PXR homodimer (NR concentration 270 nM)
# How it was run: as §1
# [18] = test system: RARa:RXR (NR concentration 270 nM, RXRa partner concentration 90 nM)
# How it was run: as §1
# [19] = test system: RARa homodimer (NR concentration 270 nM)
# How it was run: as §1
# [20] = test system: RARb:RXRa (NR concentration 270 nM, RXRa partner concentration 90 nM)
# How it was run: as §1
Sequence,PBM binding z-score [1],PBM binding z-score [2],PBM binding z-score [3],PBM binding z-score [4],PBM binding z-score [5],PBM binding z-score [6],PBM binding z-score [7],PBM binding z-score [8],PBM binding z-score [9],PBM binding z-score [10],PBM binding z-score [11],PBM binding z-score [12],PBM binding z-score [13],PBM binding z-score [14],PBM binding z-score [15],PBM binding z-score [16],PBM binding z-score [17],PBM binding z-score [18],PBM binding z-score [19],PBM binding z-score [20]
TCTTGTAGATCAGCAGGTAAAGAAAGCTGGCCAA,0.051,0.0639,-0.443,-0.119,-0.519,0.422,-0.331,0.955,2.5,1.69,1.27,0.386,-0.0476,-0.531,-0.175,-0.0594,-0.358,0.111,0.0298,-0.482
CCTCGAAGGACAACAGGAGGTCAGAGCTGCCAGA,0.962,1.97,1.73,1.5,-0.405,2.05,0.581,0.229,-0.343,-0.119,-0.42,0.185,-0.412,-0.537,1.76,1.94,0.545,2.37,0.491,3.06
CCGACTGGGGCAAAGGTTGCCATACTCAGTACGA,-0.0811,-0.081,-0.3,0.302,-1.06,4.05,9.16,7.89,7.65,8.16,4.21,4.73,-0.511,-0.658,0.733,0.388,-0.135,1.14,-0.228,1.03
TAGCCTAGGTCATGGGGCAGTATACCACGCGAAC,4.95,3.44,0.357,3.37,0.499,4.39,5.11,4.52,1.89,3.69,1.45,3.74,0.479,0.305,1.67,1.78,-0.439,3.21,-0.03,3.79
ATGTCTAGGTAAAGATAGTTCAGTGAATGCAAAT,0.0456,4.09,0.552,0.617,0.0209,0.376,0.701,0.217,0.312,0.184,1.16,1.51,0.413,1.23,0.188,0.798,0.588,0.428,0.724,0.63
AGTCAAAGTTCACTAGGGAACGTAAGATTCAGCT,5.18,5.47,2.42,3.27,0.67,4.19,6.45,6.13,3.52,5.22,0.937,3.63,0.753,0.755,2.24,3.94,2.56,2.71,0.63,4.57
GCTGATAGGTCAGGTTGGTCAGCTAACGGGTACG,2.43,2.19,-0.0156,1.67,0.114,2.71,0.952,1.4,-0.0509,0.754,1.74,1.49,-0.568,-0.567,1.32,1.25,-0.432,2.23,-0.0849,3.8
TAGCCTAGGTCATGCGGGCCTGTATAGTGTCGGC,3.73,3.24,0.135,1.6,-0.428,3.27,1.91,2.39,0.161,1.45,1.65,2.76,-0.075,-0.309,0.586,1.27,-0.864,2.14,-0.78,3.55
AGTCAAGGTTCATCTAGGTAACGTAAGATATGCT,5.36,4.13,1.89,2.57,0.451,3.64,3.69,3.68,1.41,2.98,1.12,3.01,1.11,1.06,1.29,2.48,1.61,2.88,0.372,2.99
CGAACTAGGTCATGGACAGGACAGTGAATAGTAA,3.85,2.37,-0.0954,1.81,-0.546,4.79,8.05,6.56,4.17,6.19,8.1,8.31,3.01,0.998,1.68,1.65,-0.17,2.55,0.249,3.88
CCTACTTGGTCAGGAGGTCACACACCGGATATGA,3.55,3.69,2.02,3.39,0.285,4.29,3.39,3.9,1.75,3.1,1.61,3.56,0.756,0.0151,3.23,4.26,1.05,4.89,2.31,3.75
ATCTCTAAGTAACAAGTTCAGTGAAAGAGAGGAC,0.888,0.954,0.532,0.595,0.901,0.572,0.408,0.672,0.701,0.344,0.199,0.166,0.885,0.883,1.43,1.63,1.97,1.18,1.73,1.57
ACTAGCAGGCCAAGGGTTACTCAAGATTAGTCCG,0.239,2.23,-0.412,0.935,-0.494,2.61,4.88,5.61,4.58,5.71,0.518,2.14,-0.596,-0.597,0.215,0.27,-0.411,1.05,-0.361,0.894
TCTTGTAGATCAAAAGGAGGTTAAGAAAGATCGA,0.895,1.83,0.268,1.37,-0.229,1.81,0.335,2.02,2.91,2.36,1.99,1.45,0.192,0.409,0.066,0.871,0.0133,1.12,0.597,0.428
ATCGAAAGGTAGAGGTGAGTATAGAGAAAGGGAA,0.781,0.589,0.209,0.313,0.482,0.942,1,0.958,0.813,0.82,-0.16,0.688,0.622,0.766,0.946,0.265,0.595,0.402,0.765,1.28
